Results filed as inconclusive are left out. The source made the active and inactive calls. The call rests on the fitted dose curve; in most records, active means well fitted inhibition curve with a large enough effect; inconclusive means small, poorly fitted or top-dose-only effect; inactive means no such curve, though single readings can be large or run the other way.
Assay: Acumen qHTS Assay for Inhibitors of the mTORC1 Signaling Pathway in MEF (Tsc2-/-, p53-/-) Cells: Hit Validation; further: nearly all actives have a fitted effect of over 65% in size
Settings: Acumen imaging; activity change, negative = inhibition: at 37.3 µM (top of the series)
From the text: The mammalian target of rapamycin (mTOR) is an intracellular serine/threonine kinase Aberrant regulation of mTOR signaling plays a causative role in a number of human diseases, including cancer, benign tumors such as lymphangioleiomyomatosis (LAM) and Tuberous Sclerosis Complex (TSC), and metabolic diseases such as diabetes and obesity. This project aims to identify inhibitors of ribosomal protein S6 (rpS6) phosphorylation. The phosphorylation of rpS6 is a key event downstream of mTOR activation. The assay uses a phospho-specific antibody of phospho-rpS6 to detect inhibitors of mTOR activation. Mutations in the Tsc1 and Tsc2 genes are the underlying genetic lesions responsible for TSC, causing constitutive activation of the mTORC1 pathway and leading to profound effects on cell metabolism. Aberrant metabolism in cancer has recently received significant attention as a target to develop therapeutic agents in the treatment of cancer.1 As Tsc2-/- cells have lost the ability to respond to energy and growth factor deprivation, these cells are unable to properly down regulate cellular biosynthetic processes in response to metabolic stress, and are thus extremely sensitive to glucose deprivation-induced death.2 A central goal of this project is to explore the unique cell survival and metabolic properties of cells with Tsc1 or Tsc2 by screening for compounds that selectively target the Tsc2-/- MEFs by screening both Tsc2-/- and WT MEF cell lines. We hope to better understand these aspects of TSC physiology in order to exploit them for therapeutic benefit.
NIH Molecular Libraries Probe Production Centers Network [MLPCN]
NIH Chemical Genomics Center [NCGC]
Assay Submitter (PI): Blenis, John; Harvard University
For quantitative high throughput analysis of mTORC1 signaling, we developed a cell-based assay for immuno-fluorescence based detection of rpS6 phosphorylation on the Acumen Explorer that will be used a platform for the primary small molecule screen. Mouse embryonic fibroblasts (MEFs) are cultured in 1536-well plates using DMEM + 10% FBS. Twenty-four hrs after plating, test compounds (solubilized in DMSO) are delivered and incubated with the cells for 24 hrs at 37 degree Celsius. Following the incubation, media with compound is aspirated and the cells are fixed in 4% paraformaldehyde (PFA) containing PBS + 0.2% TX-100. Next, PFA is aspirated, cells are washed two times with PBS plus 0.2% TX-100 and the cells are blocked for 1 hr at room temperature (blocking buffer: LiCOR Blocking Buffer plus 0.2% TX-100). This is followed by aspiration and staining with Alexa-488 conjugated-phospho-rpS6 Ser235/236 antibody for 2 hours at room temperature (Cell Signaling Technology # 4803, 1:50 dilution in blocking buffer). Cells are washed two times with PBS plus 0.2% TX-100, and stained with 10 uM propidium iodide (PI) for 20-25 minutes for cell number measurement (1:500 dilution of Hoescht staining is also added for IN Cell imaging). The plates are scanned on the Acumen Explorer laser scanning instrument (TTP Labtech) using the 488nm laser for simultaneous excitation of the Alexa-488 and PI. […] Fluorescence emission from the PI stain is selected using a 575-640 nm band pass filter. The normalized phospho-S6 staining is calculated as the ratio of the integrated Alexa 488 intensity divided by the integrated PI intensity for the single concentration rapamycin control (7.5 nM) and DMSO columns. […] Inhibition of the pathway is defined based on the normalized phospho-S6 intensity in rapamycin treated cells. Active cells are defined as those with a normalized phospho-S6 staining above this threshold, and each treatment is reported as the % positive cells in the well, where thresholds are defined by selecting wells with the highest and lowest signal and differentiating between the % non-active and % active populations. In addition to the pathway specific phospho-S6 endpoint, the number of PI stained cells from the Acumen is recorded as a measure of cell viability. […]
`CCCCN(CCCNC(=O)c1cc(Nc2cccc(SC)c2)nc2ccccc12)Cc1ccccc1` showed an activity change, negative = inhibition of -95.1%. `O=C(COc1ccc(F)cc1)Nc1ccc(Cl)c(-c2nc3ccccc3[nH]2)c1` gave an activity change, negative = inhibition of -4.39%. Molecule `CCOc1ccccc1NC(=O)CSc1cc(=O)n(CC)c2ccccc12` has an activity change, negative = inhibition of 1.04%. Work on `O=C(Nc1ccc(F)c(Cl)c1)c1cc(S(=O)(=O)N2CCCc3ccccc32)ccc1F` yielded an activity change, negative = inhibition of -51.1%. With `Cc1nn(C(C)C(=O)NC2CCCCC2)c(=O)c2c1sc1ccccc12` (stereo not given) the activity change, negative = inhibition was -2.94%. With `CC(C)CCNC(=O)C(=O)Nc1c2c(nn1-c1ccc(Cl)cc1)CSC2` the Potency was 5.85 µM (active). For `Cc1ccc(-c2nnc(C3CCN(S(=O)(=O)c4ccc(C)c(C)c4)CC3)o2)cc1`, the activity change, negative = inhibition was -7.22%. For `O=C(Nc1ccccc1F)c1nc(S(=O)(=O)Cc2ccccc2F)ncc1Cl`, the Potency was 2.93 µM (active). In the case of `CCOc1ccc(NC(=O)CSc2oc(-c3ccccc3)nc2S(=O)(=O)c2ccc(Cl)cc2)cc1`, the activity change, negative = inhibition is reported as -112%. `Cc1cc(C)cc(OCC(=O)Nc2cccc(-c3nc4ccccc4[nH]3)c2)c1` gave an activity change, negative = inhibition of -6.64%. In the case of `Cc1ccc(C(=O)/C=C/c2cn(CC(O)CN3CCCCCC3)c3ccccc23)cc1` (stereo not given), the Potency is reported as 18.5 µM (active). `Oc1ccccc1Nc1nc(-c2ccccc2)c2cc(Cl)ccc2n1` gave an activity change, negative = inhibition of -6.7%. Work on `Cc1ccc2nc(-c3cccc(NC(=O)c4cccc5ccccc45)c3)oc2c1` yielded an activity change, negative = inhibition of -72.4%. `Cc1ccc(O)c(C(CC(=O)NCC2(c3ccccc3)CCCC2)c2ccccc2)c1` (stereo not given) gave an activity change, negative = inhibition of 2.09%. With `CCOC(=O)c1c(NC(=O)c2nc(S(C)(=O)=O)ncc2Cl)sc(C(C)=O)c1C` the Potency was 4.14 µM (active). In the case of `Cc1cc(C)c(NC(=O)C2CCN(c3nc4ccccc4n4cccc34)CC2)c(C)c1`, the Potency is reported as 14.7 µM (active). `COc1cc(Cl)c(C)cc1NC(c1ccccc1)c1nnc(-c2ccccc2Cl)o1` (stereo not given) showed an activity change, negative = inhibition of -9.11%. `COCc1oc2ccc(NS(=O)(=O)c3ccc(C)cc3)cc2c1C(=O)OC` gave an activity change, negative = inhibition of -61.3%. For `COc1cc(Br)ccc1C1C(C(=O)Nc2ccc(C)cc2C)=C(C)Nc2nnnn21` (stereo not given), the activity change, negative = inhibition was -23.7%. In the case of `CC(C)S(=O)(=O)c1oc(-c2ccc(F)cc2)nc1S(=O)(=O)c1ccc(F)cc1`, the activity change, negative = inhibition is reported as -95%. `CC(=O)Nc1ccc2nc(-c3cc(C)ccc3C)[nH]c2c1` showed an activity change, negative = inhibition of -21.9%. With `COc1ccc2c(CNCCc3cccs3)c(C(=O)O)n(Cc3ccc(F)cc3Cl)c2c1` the activity change, negative = inhibition was -51.9%. With `COc1ccc(NS(=O)(=O)c2ccc(-n3cccn3)cc2)cc1OC` the activity change, negative = inhibition was -78.8%. For `CCCCN(CC)CCNC(=O)C1CCN(c2nnc(C)c3c(C)n(-c4ccc(C)cc4)nc23)CC1`, the activity change, negative = inhibition was -14.5%. In the case of `O=c1c(-c2cc(-c3ccc(F)cc3)nc3c2COc2ccc(Cl)cc2-3)coc2ccc(F)cc12`, the activity change, negative = inhibition is reported as 7.23%. `CCOC(=O)c1ccc(N2C(=O)c3n[nH]c(C)c3C2c2cccc(Br)c2)cc1` (stereo not given) showed an activity change, negative = inhibition of 4.8%. `COc1ccc(N(C)C(=O)c2cc(S(=O)(=O)N3CCc4ccccc43)cn2C)c(OC)c1` showed an activity change, negative = inhibition of 18.7%. For `COc1ccc(OCC(=O)NCc2ccc3c(c2)CCN3C(=O)c2ccccc2)cc1`, the Potency was 16.5 µM (active). `Cc1cc(C)c(NC(=O)c2sc3nc(C)cc(C)c3c2NC(=O)c2ccccc2)c(C)c1` gave an activity change, negative = inhibition of -8.54%. Work on `CCc1ccc(NC(=O)CSc2nccn2C2CCCC2)cc1` yielded an activity change, negative = inhibition of -3.21%. `COc1ccc(NC(=O)CSc2nc3ccccc3nc2N2CCC(C)CC2)cc1` gave an activity change, negative = inhibition of 6.7%. `CCS(=O)(=O)c1ccccc1C(=O)N(Cc1cccnc1)c1nc2cc(C)c(C)cc2s1` gave an activity change, negative = inhibition of -10%. `CCCOCc1cc(CN2CCN(c3ccccc3OC)CC2)c(O)c2ncccc12` showed an activity change, negative = inhibition of -93.6%. With `CCCc1oc2ccc(NS(=O)(=O)c3ccc(OCC)cc3)cc2c1C(=O)OCC` the Potency was 4.14 µM (active). `COC(=O)c1cc2sc(C)cc2n1Cc1ccccc1` gave an activity change, negative = inhibition of -16.6%. With `Cc1ccc(C)c(NC(=O)Nc2cc3c(cc2N2CCCCC2)n(C)c(=O)n3C)c1` the activity change, negative = inhibition was 3.56%. For `COc1ccc(S(=O)(=O)N(Cc2nc(-c3cccc(C)c3)no2)C2CCCCC2)cc1`, the activity change, negative = inhibition was -16.2%. In the case of `Cc1cccc(NC(=O)c2nc(S(C)(=O)=O)ncc2Cl)c1`, the Potency is reported as 2.07 µM (active). `COc1ccc(C)cc1NC(=O)CCNS(=O)(=O)c1cccc2nonc12` showed an activity change, negative = inhibition of 5.15%. Molecule `Cc1cccc(CS(=O)(=O)c2ncc(Cl)c(C(=O)NCc3ccccc3)n2)c1` has an activity change, negative = inhibition of -111%.

Source: PubChem BioAssay AID651784 (National Center for Advancing Translational Sciences (NCATS), 2012)
Potency means the concentration at half of the fitted maximal effect.
